Experiment in all cases: HT-SELEX; high values mean tight binding
Holding throughout (settings): protein: recombinant; vector His6-GST; dsDNA, one strand shown

One experiment concerns the target T1, SALL4 ZFC4 WT (HT-SELEX) (Mus musculus, UniProt Q8BX22 870-940).
T1 sequence: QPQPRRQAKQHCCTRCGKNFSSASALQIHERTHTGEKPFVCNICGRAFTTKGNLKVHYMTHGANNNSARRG
A digest of the protocol:
(§1)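 Recombinant mouse SALL4 zinc finger cluster 4 (residues 870–940, 1 µg), purified, was mixed with library DNA (1.5 µg in the first cycle, 200 ng thereafter) in 100 µl of buffer containing 10 mM Tris–HCl pH 7.5, 50 mM NaCl, poly(dI-dC) and DTT, and left for 10 min at room temperature. Complexes were captured on Ni2+ beads, washed, amplified by PCR and reselected for up to 6 cycles in triplicate, after which MiSeq sequencing and a 6-mer scan followed. Binding signal is the read fraction of each canonical k-mer, given as fold change relative to the starting random library.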

The target in experiment [1] is T2, SALL4 ZFC4 R900W (HT-SELEX) (Mus musculus, UniProt Q8BX22 870-940, R900W).
T2 sequence: T1 sequence with R31W
A digest of the protocol:
as §1

The target of experiment [2] is T3, SALL4 ZFC4 G921D (HT-SELEX) (Mus musculus, UniProt Q8BX22 870-940, G921D).
T3 sequence: T1 sequence with G52D
Put shortly: as §1

Changes are numbered by the printed parent chain.

On to AGGTGG, for which the binding signal amounted to 0.487 ± 0.0135 fold-change vs cycle 0 with SALL4 ZFC4 WT (HT-SELEX), 0.556 ± 0.0106 fold-change vs cycle 0 in experiment [1] and 0.647 ± 0.0454 fold-change vs cycle 0 in experiment [2].
For AACTAC, the binding signal was found to be 1.27 ± 0.0931 fold-change vs cycle 0 in the experiment with SALL4 ZFC4 WT (HT-SELEX), 1.37 ± 0.099 fold-change vs cycle 0 in experiment [1] and 1.32 ± 0.108 fold-change vs cycle 0 in experiment [2].
On the same counts, the results for GAGCAC are 0.415 ± 0.0413 fold-change vs cycle 0, 0.537 ± 0.0508 fold-change vs cycle 0 and 0.674 ± 0.0417 fold-change vs cycle 0.
The like results for ATTCGG were, in that order, 0.592 ± 0.0176 fold-change vs cycle 0, 0.669 ± 0.0177 fold-change vs cycle 0 and 0.753 ± 0.0617 fold-change vs cycle 0.
The like results for ACTAAT were, in that order, 2.16 ± 0.0523 fold-change vs cycle 0, 2.13 ± 0.102 fold-change vs cycle 0 and 1.86 ± 0.174 fold-change vs cycle 0.
Consider GTGGGA, for which the binding signal in the experiment with SALL4 ZFC4 WT (HT-SELEX) amounted to 0.413 ± 0.0385 fold-change vs cycle 0; in experiment [1], 0.478 ± 0.0252 fold-change vs cycle 0; in experiment [2], 0.567 ± 0.0443 fold-change vs cycle 0.
The like results for CGAGGA were, in that order, 0.409 ± 0.0195 fold-change vs cycle 0, 0.5 ± 0.0275 fold-change vs cycle 0 and 0.587 ± 0.0701 fold-change vs cycle 0.
On the same counts, the results for AACCTA are 1.37 ± 0.0609 fold-change vs cycle 0, 1.47 ± 0.0701 fold-change vs cycle 0 and 1.4 ± 0.0994 fold-change vs cycle 0.
On the same counts, the results for ATCCCC are 0.549 ± 0.0564 fold-change vs cycle 0, 0.604 ± 0.0359 fold-change vs cycle 0 and 0.664 ± 0.0449 fold-change vs cycle 0.
Consider AAGAGT, for which the binding signal with SALL4 ZFC4 WT (HT-SELEX) came to 1.418 ± 0.0105 fold-change vs cycle 0; in experiment [1], 1.59 ± 0.0431 fold-change vs cycle 0; in experiment [2], 1.48 ± 0.0973 fold-change vs cycle 0.
The like results for ACGATC were, in that order, 0.662 ± 0.038 fold-change vs cycle 0, 0.773 ± 0.0211 fold-change vs cycle 0 and 0.907 ± 0.0183 fold-change vs cycle 0.
The like results for ACAGAC were, in that order, 0.687 ± 0.0257 fold-change vs cycle 0, 0.791 ± 0.00124 fold-change vs cycle 0 and 0.865 ± 0.0133 fold-change vs cycle 0.
On the same counts, the results for ATTTAA are 3.2 ± 0.134 fold-change vs cycle 0, 2.48 ± 0.146 fold-change vs cycle 0 and 2.15 ± 0.212 fold-change vs cycle 0.
AGAACG: the binding signal with SALL4 ZFC4 WT (HT-SELEX) came out at 0.692 ± 0.0289 fold-change vs cycle 0; in experiment [1] it was 0.817 ± 0.046 fold-change vs cycle 0; in experiment [2], 0.844 ± 0.0513 fold-change vs cycle 0.
As for ACTGCT, the binding signal with SALL4 ZFC4 WT (HT-SELEX) was 0.712 ± 0.054 fold-change vs cycle 0; in experiment [1] it was 0.797 ± 0.0817 fold-change vs cycle 0; in experiment [2], 0.89 ± 0.0309 fold-change vs cycle 0.
The like results for CGTGTC were, in that order, 0.335 ± 0.0147 fold-change vs cycle 0, 0.407 ± 0.0314 fold-change vs cycle 0 and 0.545 ± 0.0369 fold-change vs cycle 0.
Consider ACTATA, for which the binding signal with SALL4 ZFC4 WT (HT-SELEX) stood at 2.18 ± 0.121 fold-change vs cycle 0; in experiment [1], 1.98 ± 0.101 fold-change vs cycle 0; in experiment [2] it was 1.76 ± 0.177 fold-change vs cycle 0.
Regarding AGGAGG, the values for the binding signal (in the experiment with SALL4 ZFC4 WT (HT-SELEX); in experiment [1]; in experiment [2]) were 0.615 ± 0.0373 fold-change vs cycle 0, 0.701 ± 0.0545 fold-change vs cycle 0 and 0.762 ± 0.023 fold-change vs cycle 0, respectively.
The like results for AGTTAA were, in that order, 1.95 ± 0.0954 fold-change vs cycle 0, 2.13 ± 0.114 fold-change vs cycle 0 and 1.84 ± 0.201 fold-change vs cycle 0.
On the same counts, the results for CCATCC are 0.48 ± 0.0325 fold-change vs cycle 0, 0.541 ± 0.0313 fold-change vs cycle 0 and 0.633 ± 0.0281 fold-change vs cycle 0.
On the same counts, the results for CTGAAG are 0.866 ± 0.0297 fold-change vs cycle 0, 1.01 ± 0.0356 fold-change vs cycle 0 and 1.03 ± 0.0122 fold-change vs cycle 0.
As for GATGCA, the binding signal with SALL4 ZFC4 WT (HT-SELEX) was 0.68 ± 0.0339 fold-change vs cycle 0; in experiment [1] it was 0.75 ± 0.0294 fold-change vs cycle 0; in experiment [2], 0.848 ± 0.0393 fold-change vs cycle 0.
On the same counts, the results for GAATAC are 1.29 ± 0.026 fold-change vs cycle 0, 1.41 ± 0.0467 fold-change vs cycle 0 and 1.34 ± 0.07 fold-change vs cycle 0.
The like results for CCATTA were, in that order, 1.33 ± 0.0471 fold-change vs cycle 0, 1.4 ± 0.0728 fold-change vs cycle 0 and 1.32 ± 0.097 fold-change vs cycle 0.
The like results for CTTAAA were, in that order, 1.73 ± 0.0848 fold-change vs cycle 0, 1.87 ± 0.112 fold-change vs cycle 0 and 1.65 ± 0.165 fold-change vs cycle 0.
As to TAGAGA, the binding signal with SALL4 ZFC4 WT (HT-SELEX) was found to be 1.42 ± 0.0253 fold-change vs cycle 0; in experiment [1], 1.54 ± 0.113 fold-change vs cycle 0; in experiment [2] it was 1.48 ± 0.0729 fold-change vs cycle 0.
On the same counts, the results for CATCCA are 0.851 ± 0.0432 fold-change vs cycle 0, 0.934 ± 0.0343 fold-change vs cycle 0 and 0.974 ± 0.0408 fold-change vs cycle 0.
The like results for AATGAT were, in that order, 2.25 ± 0.203 fold-change vs cycle 0, 2.15 ± 0.135 fold-change vs cycle 0 and 1.94 ± 0.238 fold-change vs cycle 0.
On the same counts, the results for ACTACG are 0.659 ± 0.026 fold-change vs cycle 0, 0.728 ± 0.025 fold-change vs cycle 0 and 0.821 ± 0.0676 fold-change vs cycle 0.
With TACGGA, the binding signal is 0.719 ± 0.0383 fold-change vs cycle 0 with SALL4 ZFC4 WT (HT-SELEX), 0.834 ± 0.0149 fold-change vs cycle 0 in experiment [1] and 0.856 ± 0.0265 fold-change vs cycle 0 in experiment [2].

The values above are taken from PMC9838217, “Structure of SALL4 zinc finger domain reveals link between AT-rich DNA binding and Okihiro syndrome”.
